Source: PubChem BioAssay
CCT chaperon mod = modulators of cytosolic chaperonin (CCT/TRiC) activity; purified chaperonin ATPase assay, HTRF ADP detection, 30 min; activity change, % (test concentration not listed), hits read low; actives 0.3% (n = 360,000); in the data active = activity change below about -30%; also: % is scaled to controls: 0 for no effect and ±100 for the full control effect
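We incubate TRiC, 40 or 20 nM final, with library compounds at 76 uM and 10 uM ATP for 30 min at 37 °C. ADP formed is detected with Transcreener HTRF reagents after 30 min at room temperature.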
TDP43 rescue = TDP-43 toxicity inhibition in yeast. actives 1.8% (n = 410,000). TDP-43 expressing yeast growth rescue, BacTiter-Glo, 24 h. AID 652104. Potency, µM (titrated, usually from 46.1 µM), for inactives: top-dose growth rescue (activation), usual class: activators; also: potency is read from the fitted curve at half-maximal effect; % of control where 0% means no effect; nearly all actives have a fitted effect of over 50% in size
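Cell-based yeast growth screen: TDP-43 expression induced in galactose, inoculum OD600=0.02 after raffinose pregrowth to mid-log. Read-out BacTiter-Glo luminescence at 24 hr, 30 deg C; inhibition of toxicity seen as signal increase.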
Akt phos inh = blocks phosphorylation of Akt; Neuro2A IGF-stimulated pAkt S473 HTRF, 20 min; active compounds read low; activity change, % for hits at 50 µM; AID 651550; actives 0.32% (n = 360,000); in the data active = activity change below about -80%; inconclusive = mostly about -51% to -80%; also: % is scaled to controls: 0 for no effect and ±100 for the full control effect
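Single-point screen (50 µM final compound) in Neuro2A cells stimulated 20 min with 6 nM IGF at 37 deg C. After lysis, Ser473-phosphorylated Akt read by HTRF (ex 330 nm, em 615/665 nm) as the 665/615 ratio.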
Apoferritin bind = candidate novel general anesthetic via apoferritin binding. apoferritin/1-aminoanthracene competitive binding, fluorescence. Potency, µM (titrated, usually from 77.5 µM), inactives show top-dose activity change, negative = displacement, actives largely listed as inhibitors. AID 485281. actives 0.074% (n = 350,000). P02791; also: potency is read from the fitted curve at half-maximal effect; % is scaled to controls: 0 for no effect and ±100 for the full control effect; nearly all actives have a fitted effect of over 20% in size
Target sequence (P02791 2-175 limits assumed): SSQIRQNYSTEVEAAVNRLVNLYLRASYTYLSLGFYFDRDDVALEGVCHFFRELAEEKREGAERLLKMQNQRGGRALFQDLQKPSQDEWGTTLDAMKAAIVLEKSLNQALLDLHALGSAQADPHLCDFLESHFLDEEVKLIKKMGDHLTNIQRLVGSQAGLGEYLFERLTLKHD
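In PBS, apoferritin at 10 uM is loaded with 1-AMA from a 50% saturated solution. After 10 min of compound exposure at ambient temperature, reduced 535 nm fluorescence indicates probe displacement.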
Mito fusion act = mitochondrial division inhibition or fusion activation; AID 485298; Potency, µM (doses to about 46.1 µM), inactives show at the top dose growth rescue (activation), usual class: activators; S. cerevisiae fusion-defective mutant growth rescue, CellTiterGlo 48 h; actives 0.23% (n = 320,000); also: potency is read from the fitted curve at half-maximal effect; % of control where 0% means no effect; nearly all actives have a fitted effect of over 45% in size
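S. cerevisiae fusion-defective temperature-sensitive mutants (e.g. fzo1-1, mgm1-5) grown 48 h at 37C in YPEG (ethanol/glycerol non-fermentable) medium with 23 nl compound per well; growth rescue read as CellTiterGlo luminescence.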
aSyn rescue = inhibitors of alpha-synuclein toxicity in yeast | Yeast expressing alpha-synuclein, growth rescue, BacTiter-Glo, 24 h | Potency, µM (doses to about 46.1 µM), without a hit: at the top dose growth rescue (activation), actives largely listed as activators | actives 0.14% (n = 370,000); also: potency is read from the fitted curve at half-maximal effect; % of control where 0% means no effect; nearly all actives have a fitted effect of over 65% in size
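Readout is rescue of growth in alpha-synuclein-expressing yeast, so inhibitors of toxicity appear as activators. Growth after 24 hr at 30 deg C in galactose medium is quantified by luminescence.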
* marks the source's active call; other numbers are inactive results; i = inactive; ? = inconclusive; · = no result shown; [ ] = remark or other dose. An excerpt weighted towards active compounds, which were near 2.5% of everything screened. Unless noted, calls follow the shape of the dose curve; as a rule, active = well fitted curve in the direction sought with a large enough effect; inconclusive = small, poorly fitted or top-dose-only effect, or another doubt; inactive = no such curve, though single readings can be large; an effect the other way counts as inactive or inconclusive.

SMILES	CCT chaperon mod	TDP43 rescue	Akt phos inh	Apoferritin bind	Mito fusion act	aSyn rescue
COc1ccc(CCn2c3c(c(=O)[nH]c2=S)CN(CC(C)C)CN3)cc1OC	·	·	·	·	·	-1.3%
COc1cccc(SCC2(O)CCN(C(=O)c3ccc(Cl)cc3)CC2)c1	0.7	22.4µM*	i	-5.8%	-2.8%	-0.4%
O=C(CSc1nc(-c2cccc(F)c2)[nH]c1-c1ccccc1)Nc1ccc2c(c1)OCCO2	·	?	·	32.5%	·	·
O=C(Oc1ccc(O)cc1)C12CC3CC(CC(C3)C1)C2	-3.9	14.1µM*	i	?	?	11.5%
CCc1nnc(NC(=O)CCn2cnc3ccccc3c2=O)s1	-30.8*	-6.2%	i	-12.0%	4.2%	-1.1%
CC(C(=O)NC1CCCC1)N(C(=O)Cn1nnc(-c2ccc(F)cc2)n1)c1ccccc1F (stereo not drawn)	-1.6	-2.3%	i	-3.7%	7.08µM*	5.3%
COc1ccc(Cl)cc1Cn1c(C)c(C(=O)NCc2cccc([N+](=O)[O-])c2)sc1=O	-1.7	5.8%	i	·	·	?
O=C(Nc1nccs1)c1cc(-c2ccco2)nc2ccccc12	-2.0	10.8%	i	-13.9%	-4.6%	-1.1%
COc1ccc(Nc2ncnc3scc(-c4ccc(F)cc4)c23)cc1	·	5.7%	·	46.5%	·	·
COc1cccc(C(C)(O)c2nc(-c3csc4ccccc34)cs2)c1 (stereo not drawn)	1.8	35.5µM*	i	·	·	-1.3%
Cc1onc(-c2ccccc2)c1C(=O)OCC(=O)Nc1ccc2c(c1)OCO2	-43.3*	12.7%	i	-15.5%	0.5%	-2.4%
CCN(CC)S(=O)(=O)c1ccc(C)c(NC(=O)COc2ccc(Cl)cc2Br)c1	-55.9*	-5.9%	i	0.2%	-4.8%	-2.7%
O=C1CSC(=S)N1c1cccc(Br)c1	-0.7	14.1µM*	i	?	23.2%	1.0%
Cc1nn(C)c(C)c1/C=C/C(=O)c1ccc(Cl)cc1Cl	-4.3	25.1µM*	i	-15.6%	-29.9%	10.5%
Cc1ccc(C2CC2C(=O)NNC(=S)Nc2cccc(C)c2)cc1 (stereo not drawn)	-2.1	?	i	-18.6%	17.1%	24.4%
CC(C)CCNC(=O)C1CCN(S(=O)(=O)c2cccc3nsnc23)CC1	·	3.5%	·	-7.0%	·	·
O=C(CSc1nc(-c2ccccc2)[nH]c1-c1ccccc1)Nc1ccc2c(c1)OCO2	·	-26.1%	·	4.5%	·	·
CCC(=O)Nc1ccc2nc(SCCOc3ccc(C)cc3OC)sc2c1	·	22.0%	·	-5.4%	·	·
Cc1ccc(CCNC(=O)CSCc2nc(-c3ccc(C)cc3)oc2C)cc1	·	25.1µM*	·	-12.9%	·	·
COC(=O)CN1C(=O)[C@@H]2[C@H](C1=O)[C@@H]1CC(C(=O)OC)=C[C@@H](C(=O)OC)C3C1=C(C(=O)C31CCCCC1)[C@@H]2C (stereo partly drawn)	·	·	·	-0.7%	·	·
CN(C(=O)CCc1nc(-c2ccccc2F)no1)c1ccccc1	-1.5	-9.0%	i	-5.3%	-3.2%	-0.7%
O=C1C2=CC[C@@H]3C(=O)N(c4ccc(F)cc4F)C(=O)[C@H]3[C@H]2[C@H](O)[C@H]2O[C@H]12	·	·	·	7.7%[15.3 µM]	·	·
O=C(c1ccc(Cl)cc1)N1CCC(O)(CSc2ccccc2)CC1	0.3	0.0%	i	-1.4%	12.8%	4.9%
CCc1cc(=O)oc2c(C)c(O)c(CN3CCCCC3)cc12	1.0	3.0%	-93.2%*	i	1.2%	-0.5%
COC(=O)c1cc(S(=O)(=O)N2CCN(c3cccc(C)c3)C(C)C2)c[nH]1 (stereo not drawn)	-0.4	-1.6%	i	-18.2%	-7.5%	6.6%
SMILES	CCT chaperon mod	TDP43 rescue	Akt phos inh	Apoferritin bind	Mito fusion act	aSyn rescue
COc1ccc(C(=O)O/N=C(\N)c2ccc(OC)c(OC)c2)cc1	-2.6	?	i	7.1%	-19.1%	0.1%
O=c1cc(-c2ccccc2)c2cc(Cl)c3c(c2o1)CN(Cc1ccccc1)CO3	·	7.4%	·	107.8%	·	·
Cn1cc([N+](=O)[O-])c(C(=O)Nc2ccc(C(=O)N3CCCCC3)cc2)n1	0.0	10.0%	i	-21.4%	-4.3%	-1.0%
Cc1cccc(-c2nnc(C3CCN(S(=O)(=O)c4cccc(Cl)c4)CC3)o2)c1	·	15.8µM*	·	-5.5%	·	·
COc1ccc(CN2C(=O)N(c3ccc(F)cc3)C(=O)C2CC(=O)Nc2cc(OC)cc(OC)c2)cc1 (stereo not drawn)	·	-0.7%	·	1.5%	·	·
CSc1nn(Cc2cccc(F)c2)c(N(C(C)=O)C(C)=O)c1S(=O)(=O)c1ccccc1	·	35.5µM*	·	-1.7%	·	·
COc1ccc(Cc2nc3ccc(C(=O)N(C)Cc4cc(C)[nH]n4)cc3o2)cc1OC	-70.1*	-13.0%	i	-8.5%	-4.3%	-1.3%
O=C(CCCN1C(=O)c2cccnc2Oc2ccc(Cl)cc21)NCc1ccccc1F	·	25.0%	·	2.1%	·	·
CC(=O)NCc1cc(Cl)c2cccnc2c1O	·	·	·	·	8.6%	·
O=C(Nc1nnc(SCc2ccccc2)s1)c1cc2c(s1)CCCC2	-60.7*	-4.7%	?	?	15.4%	-16.2%
COc1ccc(/C(O)=C2\C(=O)C(=O)N(CCN(C)C)C2c2cc(OC)c(OC)c(OC)c2)c(C)c1 (stereo not drawn)	-2.5	6.4%	i	-10.7%	?	4.1%
Cc1ccc(C)c(S(=O)(=O)c2nnn3c2nc(Nc2ccc(F)c(Cl)c2)c2sccc23)c1	·	4.1%	·	-3.4%	·	·
COc1cc(OC)cc(C(=O)NCCCN2CCOCC2)c1	0.1	2.0%	-119.6%*	-8.6%	-3.1%	-5.4%
CC(C)(C)c1ccc(-c2nc3n(c(=O)c2C#N)CCS3)cc1	-0.5	20µM*	i	?	6.5%	-3.9%
Clc1ccc(-c2cc3ccccc3[nH]2)cc1	-5.7	10µM*	i	-20.4%	1.9%	-31.0%
Cc1ccc(NC(=O)COC(=O)C2CCN(c3ccc(C(F)(F)F)cn3)CC2)cc1	0.9	25.1µM*	i	·	3.8%	2.2%
Cc1ccc(S(=O)(=O)NOCc2ccccc2)cc1	0.6	-16.1%	i	·	·	17.8µM*
CC(NS(=O)(=O)OCC(Cl)(Cl)Cl)c1ccc(Br)cc1 (stereo not drawn)	-3.5	35.5µM*	i	?	5.4%	-0.6%
CCOC(=O)C(NC(=O)c1ccccc1)(Nc1cc(C)on1)C(F)(F)F (stereo not drawn)	-0.3	7.8%	-129.4%*	35.7%	7.7%	-0.6%
COc1ccc(CCNc2nc(-c3ccc(C)cc3)cc(C(F)F)n2)cc1OC	·	-0.2%	·	0.9%	·	·
COc1ccc(-n2c(C)cc(C(=O)CSc3ccc(NC(C)=O)cc3)c2C)cc1	-1.8	8.2%	i	-9.6%	15.8µM*	16.3%
O=[N+]([O-])c1cc(S(=O)(=O)Nc2ccccc2)ccc1Nc1ccccc1	-1.9	12.6µM*	i	·	·	12.8%
